# Data: PubChem BioAssay (Tox21)
# Unmarked numbers belong to inactive results. Inconclusive results are not listed. A call without a number means that no potency is given here. Active and inactive are the calls of the source. Calls follow the shape of the dose curve; as a rule, active = well fitted curve in the direction sought with a large enough effect in the repeat runs; inconclusive = weak or mixed curves; inactive = no such curve, though single readings can be large; an effect the other way counts as inactive or inconclusive.
# Experiments:
# [1] = qHTS RealTime-Glo MT Cell Viability Assay in HEK293 cells - 16 hour (AID 1224872); also: nearly all actives have a fitted effect of over 50% in size; also: potency is read from the fitted curve at half-maximal effect; as to activity change, negative = cytotoxicity: top concentration of the series differs between compounds
# Procedure, shortened: (§1)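 Luminescence generated by NanoLuc from substrate produced by living HEK293 cells served as the viability signal. Each value reflects the reading at its stated time point during continuous 40 h compound exposure at 37 C.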
# [2] = qHTS RealTime-Glo MT Cell Viability Assay in HepG2 cells - 8 hour (AID 1224873); also: nearly all actives have a fitted effect of over 55% in size; also: potency is read from the fitted curve at half-maximal effect
# Procedure, shortened: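 HepG2 cells (600/well) mixed with RealTime-Glo MT reagent, settled 5 h at 37 C/5% CO2 before compound addition. Nonlytic NanoLuc luminescence from viable-cell prosubstrate reduction read repeatedly during 40 h treatment at 37 C.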
# [3] = qHTS RealTime-Glo MT Cell Viability Assay in HEK293 cells - 40 hour (AID 1224874); conditions: RealTime-Glo luminescence; max response: stronger effect = lower value; also: nearly all actives have a fitted effect of over 50% in size; also: potency is read from the fitted curve at half-maximal effect
# Procedure, shortened: (§2)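 Viable HEK293 cells reduce a cell-permeant prosubstrate; the product diffuses out and is consumed by NanoLuc in the medium to give light. Compounds went in after a 5 h incubation and plates were read over the treatment course.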
# [4] = A CellTox Green Cytotoxicity Assay to monitor cytotoxicity in HEK293 cells - 24 hour (AID 1224875); also: nearly all actives have a fitted effect of over 45% in size; also: potency is read from the fitted curve at half-maximal effect; as to activity change: series mostly up to about 77 µM
# Procedure, shortened: (§3)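 Fluorescence intensity, read at 0, 8, 16, 24, 32 and 40 h of compound treatment, reflected dye binding to DNA of dead HEK293 cells; compounds (23 nL, DMSO) were added 5 h after plating cells with reagent.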
# [5] = A CellTox Green Cytotoxicity Assay to monitor cytotoxicity in HepG2 cells - 16 hour (AID 1224876); also: nearly all actives have a fitted effect of over 45% in size; also: potency is read from the fitted curve at half-maximal effect
# Procedure, shortened: (§4)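 Using 1536-well format, dye-containing HepG2 suspension was seeded, allowed 5 h at 37 C/5% CO2, dosed by pintool with compounds, positive and negative controls, and imaged for fluorescence across 40 h.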
# [6] = qHTS RealTime-Glo MT Cell Viability Assay in HepG2 cells - 32 hour (AID 1224877); also: nearly all actives have a fitted effect of over 55% in size; also: potency is read from the fitted curve at half-maximal effect
# Procedure, shortened: (§5)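 Tox21 10K library screened in qHTS format on HepG2 cells carrying RealTime-Glo reagents. Compounds were added after a 5 h preincubation, and the luminescent signal from continuous culture was measured repeatedly during 40 h treatment.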
# [7] = A CellTox Green Cytotoxicity Assay to monitor cytotoxicity in HepG2 cells - 24 hour (AID 1224878); also: nearly all actives have a fitted effect of over 45% in size; also: potency is read from the fitted curve at half-maximal effect
# Procedure, shortened: as §4
# [8] = A CellTox Green Cytotoxicity Assay to monitor cytotoxicity in HepG2 cells - 40 hour (AID 1224879); also: nearly all actives have a fitted effect of over 40% in size; also: potency is read from the fitted curve at half-maximal effect
# Procedure, shortened: as §4
# [9] = qHTS RealTime-Glo MT Cell Viability Assay in HEK293 cells - 0 hour (AID 1224880); also: top concentration of the series differs between compounds; nearly all actives have a fitted effect of over 45% in size
# Procedure, shortened: as §2
# [10] = A CellTox Green Cytotoxicity Assay to monitor cytotoxicity in HEK293 cells - 32 hour (AID 1224881); also: nearly all actives have a fitted effect of over 40% in size; also: potency is read from the fitted curve at half-maximal effect
# Procedure, shortened: as §3
# [11] = A CellTox Green Cytotoxicity Assay to monitor cytotoxicity in HepG2 cells - 0 hour (AID 1224882); also: nearly all actives have a fitted effect of over 35% in size
# Procedure, shortened: as §4
# [12] = A CellTox Green Cytotoxicity Assay to monitor cytotoxicity in HepG2 cells - 32 hour (AID 1224883); also: nearly all actives have a fitted effect of over 50% in size; also: potency is read from the fitted curve at half-maximal effect
# Procedure, shortened: as §4
# [13] = qHTS RealTime-Glo MT Cell Viability Assay in HepG2 cells - 16 hour (AID 1224885); also: nearly all actives have a fitted effect of over 50% in size; also: potency is read from the fitted curve at half-maximal effect
# Procedure, shortened: as §5
# [14] = qHTS RealTime-Glo MT Cell Viability Assay in HEK293 cells - 24 hour (AID 1224886); also: nearly all actives have a fitted effect of over 50% in size; also: potency is read from the fitted curve at half-maximal effect; as to activity change, negative = cytotoxicity: top concentration of the series differs between compounds
# Procedure, shortened: as §1
# [15] = qHTS RealTime-Glo MT Cell Viability Assay in HEK293 cells - 8 hour (AID 1224887); also: nearly all actives have a fitted effect of over 50% in size; also: potency is read from the fitted curve at half-maximal effect; as to activity change, negative = cytotoxicity: top concentration of the series differs between compounds
# Procedure, shortened: as §2
# [16] = A CellTox Green Cytotoxicity Assay to monitor cytotoxicity in HEK293 cells - 16 hour (AID 1224888); also: nearly all actives have a fitted effect of over 35% in size; also: potency is read from the fitted curve at half-maximal effect
# Procedure, shortened: as §3
# [17] = qHTS RealTime-Glo MT Cell Viability Assay in HepG2 cells - 0 hour (AID 1224889); also: nearly all actives have a fitted effect of over 50% in size; also: potency is read from the fitted curve at half-maximal effect
# Procedure, shortened: as §5
# [18] = A CellTox Green Cytotoxicity Assay to monitor cytotoxicity in HepG2 cells - 8 hour (AID 1224890); also: nearly all actives have a fitted effect of over 45% in size; also: potency is read from the fitted curve at half-maximal effect
# Procedure, shortened: as §4
# [19] = qHTS assay to identify small molecule antagonists of the estrogen receptor alpha (ER-alpha) signaling pathway using the BG1 cell line in the presence of 0.1 nM 17-beta-estradiol - cell viability counter screen (AID 1259241); also: nearly all actives have a fitted effect of over 40% in size; also: potency is read from the fitted curve at half-maximal effect
# Procedure, shortened: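 The cell line endogenously expresses full-length ER-alpha and carries four EREs driving luciferase. Cells are cultured 5 days hormone-free, treated 22 hr with compounds and 0.1 nM estradiol, then viability is read by fluorescence.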
# [20] = A CellTox Green Cytotoxicity Assay to monitor cytotoxicity in HEK293 cells - 8 hour (AID 1224884); also: nearly all actives have a fitted effect of over 35% in size; also: potency is read from the fitted curve at half-maximal effect
# Procedure, shortened: as §3
structure (smiles),measurement,setting,value
[Cl][Sn]([c]1ccccc1)([c]1ccccc1)[c]1ccccc1,Potency,[1],0.293 µM (active)
same,Potency,[2],7.37 µM (active)
same,Potency,[3],0.233 µM (active)
same,Potency,[4],1.85 µM (active)
same,Potency,[5],3.29 µM (active)
same,Potency,[6],2.61 µM (active)
same,Potency,[7],2.61 µM (active)
same,Potency,[8],2.61 µM (active)
same,"activity change, negative = cytotoxicity",[9],1.26% [at 15.8 µM]
same,Potency,[10],1.65 µM (active)
same,cytotoxicity,[11],7.07% [at 15.8 µM]
same,Potency,[12],2.61 µM (active)
same,Potency,[13],2.93 µM (active)
same,Potency,[14],0.262 µM (active)
same,Potency,[15],0.737 µM (active)
same,Potency,[16],2.33 µM (active)
same,"activity change, negative = cytotoxicity",[17],2.43% [at 15.8 µM]
same,Potency,[18],9.28 µM (active)
same,Potency,[19],4.11 µM (active)
CC(=[OH+])/C=C(/C)[O-].CC(=[OH+])/C=C(\C)[O-].CC(=[OH+])/C=C(\C)[O-].[Fe],Potency,[1],inactive
same,Potency,[2],inactive
same,max response,[3],5.66%
same,Potency,[4],inactive
same,Potency,[5],inactive
same,Potency,[6],inactive
same,Potency,[7],inactive
same,Potency,[8],inactive
same,Potency,[10],inactive
same,Potency,[11],inactive
same,Potency,[12],inactive
same,Potency,[20],inactive
same,Potency,[13],inactive
same,Potency,[14],inactive
same,Potency,[15],inactive
same,Potency,[16],inactive
same,Potency,[18],inactive
same,Potency,[19],inactive
COC[C@H](C)N(C(=O)CCl)c1c(C)csc1C,Potency,[1],inactive
same,Potency,[2],inactive
same,max response,[3],19.6%
same,Potency,[4],inactive
same,Potency,[5],inactive
same,Potency,[6],inactive
same,Potency,[7],inactive
same,Potency,[8],inactive
same,Potency,[10],inactive
same,Potency,[11],inactive
same,Potency,[12],inactive
same,Potency,[20],inactive
same,Potency,[13],inactive
same,Potency,[14],inactive
same,Potency,[15],inactive
same,Potency,[16],inactive
same,Potency,[17],inactive
same,Potency,[18],inactive
same,Potency,[19],inactive
Oc1ccc(I)cc1,Potency,[1],inactive
same,Potency,[2],inactive
same,max response,[3],-9.46%
same,Potency,[4],inactive
same,Potency,[5],inactive
same,Potency,[6],inactive
same,Potency,[7],inactive
same,Potency,[8],inactive
same,Potency,[10],inactive
same,Potency,[11],inactive
same,Potency,[12],inactive
same,Potency,[20],inactive
same,Potency,[13],inactive
same,Potency,[14],inactive
same,Potency,[15],inactive
same,Potency,[16],inactive
same,Potency,[17],inactive
same,Potency,[18],inactive
same,Potency,[19],inactive
[Hg+2].[I-].[I-],Potency,[1],3.47 µM (active)
same,Potency,[2],12.3 µM (active)
same,Potency,[3],2.45 µM (active)
same,Potency,[4],24.5 µM (active)
same,Potency,[5],12.3 µM (active)
same,Potency,[6],11 µM (active)
same,Potency,[7],11 µM (active)
same,Potency,[10],21.9 µM (active)
same,Potency,[12],7.76 µM (active)
same,Potency,[13],11 µM (active)
same,Potency,[14],3.09 µM (active)
same,Potency,[15],6.16 µM (active)
same,Potency,[16],43.6 µM (active)
same,Potency,[17],24.5 µM (active)
same,Potency,[18],15.5 µM (active)
same,Potency,[19],30.6 µM (active)
FC(Cl)(Cl)Cl,Potency,[1],inactive
same,Potency,[2],inactive
same,max response,[3],-2.7%
same,Potency,[4],inactive
same,Potency,[5],inactive
same,Potency,[6],inactive
same,Potency,[7],inactive
same,Potency,[9],inactive
same,Potency,[10],inactive
same,Potency,[12],inactive
same,Potency,[13],inactive
same,Potency,[14],inactive
same,Potency,[15],inactive
same,Potency,[16],inactive
same,Potency,[17],inactive
same,Potency,[18],inactive
same,Potency,[19],inactive
CCOCCOC(C)=O,Potency,[1],inactive
same,Potency,[2],inactive
same,max response,[3],4.22%
same,Potency,[4],inactive
same,Potency,[5],inactive
same,Potency,[6],inactive
same,Potency,[7],inactive
same,Potency,[10],inactive
same,Potency,[11],inactive
same,Potency,[12],inactive
same,Potency,[20],inactive
same,Potency,[13],inactive
same,Potency,[14],inactive
same,Potency,[15],inactive
same,Potency,[16],inactive
same,Potency,[18],inactive
same,Potency,[19],inactive
C[C@H]1CC[C@@H]2[C@@H](C)[C@H]3[C@H](C[C@H]4[C@@H]5CC=C6CC(O[C@@H]7O[C@H](CO)[C@H](O)[C@H](O[C@@H]8O[C@H](CO)[C@@H](O)[C@H](O)[C@H]8O)[C@H]7O[C@H]7O[C@@H](C)[C@H](O)[C@@H](O)[C@H]7O)CC[C@]6(C)[C@H]5CC[C@]34C)N2C1 (some centres undefined),Potency,[1],12.7 µM (active)
same,Potency,[2],45.1 µM (active)
same,Potency,[3],14.3 µM (active)
same,Potency,[4],4.51 µM (active)
same,Potency,[5],22.6 µM (active)
same,Potency,[6],50.6 µM (active)
same,Potency,[7],11.3 µM (active)
same,Potency,[10],5.06 µM (active)
same,Potency,[11],inactive
same,Potency,[12],22.6 µM (active)
same,Potency,[20],12.7 µM (active)
same,Potency,[13],50.6 µM (active)
same,Potency,[14],12.7 µM (active)
same,Potency,[15],8.99 µM (active)
same,Potency,[16],7.14 µM (active)
same,Potency,[17],inactive
same,Potency,[18],25.3 µM (active)
same,Potency,[19],inactive
CC(C)CCCCCOC(=O)c1ccccc1C(=O)OCCCCCC(C)C,Potency,[1],inactive
same,Potency,[2],inactive
same,max response,[3],-3.2%
same,Potency,[4],inactive
same,Potency,[5],inactive
same,Potency,[6],inactive
same,Potency,[9],inactive
same,Potency,[10],inactive
same,Potency,[11],inactive
same,Potency,[12],inactive
same,Potency,[20],inactive
same,Potency,[13],inactive
same,Potency,[14],inactive
same,Potency,[15],inactive
same,Potency,[16],inactive
same,Potency,[17],inactive
same,Potency,[18],inactive
same,Potency,[19],inactive
CCc1ccccc1C,Potency,[1],inactive
same,Potency,[2],inactive
same,max response,[3],0.859%
same,Potency,[4],inactive
same,Potency,[5],inactive
same,Potency,[6],inactive
same,Potency,[8],inactive
same,Potency,[9],inactive
same,Potency,[10],inactive
same,Potency,[11],inactive
same,Potency,[12],inactive
same,Potency,[20],inactive
same,Potency,[13],inactive
same,Potency,[14],inactive
same,Potency,[15],inactive
same,Potency,[16],inactive
same,Potency,[19],inactive
CC(C)CC(C)N (centres undefined),Potency,[1],inactive
same,Potency,[2],inactive
same,max response,[3],4.09%
same,Potency,[4],inactive
same,Potency,[5],inactive
same,Potency,[6],inactive
same,Potency,[8],inactive
same,Potency,[9],inactive
same,Potency,[10],inactive
same,Potency,[11],inactive
same,Potency,[12],inactive
same,Potency,[20],inactive
same,Potency,[13],inactive
same,Potency,[14],inactive
same,Potency,[15],inactive
same,Potency,[16],inactive
same,Potency,[18],inactive
same,Potency,[19],inactive
COC12CC[C@@]3(C[C@@H]1C(C)(O)C(C)(C)C)[C@H]1Cc4ccc(O)c5c4[C@@]3(CCN1CC1CC1)[C@H]2O5 (some centres undefined),Potency,[1],24.4 µM (active)
same,Potency,[2],43.4 µM (active)
same,Potency,[3],24.4 µM (active)
same,Potency,[4],38.6 µM (active)
same,Potency,[5],43.4 µM (active)
same,Potency,[6],48.6 µM (active)
same,Potency,[8],24.4 µM (active)
same,Potency,[9],inactive
same,Potency,[10],38.6 µM (active)
same,Potency,[11],inactive
same,Potency,[12],38.6 µM (active)
same,Potency,[20],24.4 µM (active)
same,Potency,[13],43.4 µM (active)
same,Potency,[14],34.4 µM (active)
same,Potency,[15],38.6 µM (active)
same,Potency,[17],inactive
same,Potency,[18],43.4 µM (active)
same,Potency,[19],60.7 µM (active)
